This is an account of results in PubChem BioAssay (NCI).

This is part of a sample that, as a whole, favours compounds with a hit. Of some 79,000 tested, about 15% had one in any assay. Unmarked numbers belong to inactive results. The source made the active and inactive calls. No stated cut-off is given here; in the data, active means growth inhibition above about 70%; inactive means the rest.

Assay [1] is described as follows: NCI Yeast Anticancer Drug Screen. Data for the rad50 strain (AID 155).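 Further: 0% = growth of vehicle-only cultures of the same strain.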 The settings on record: S. cerevisiae rad50 strain growth inhibition, stronger effect = higher value. An outline of the steps: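 Growth of the mutant yeast was measured after compound exposure and referenced to vehicle-treated cultures.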
Assay [2] can be described thus: NCI Yeast Anticancer Drug Screen. Data for the mec2-1 strain (AID 157). The following applies: S. cerevisiae mec2-1 strain, stronger effect = higher value. An outline of the steps:
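Mutant yeast (mec2-1) grown with compound; growth inhibition relative to vehicle control reported.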

Assay [3] in a line: NCI Yeast Anticancer Drug Screen. Data for the sgs1 mgt1 strain (AID 161).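 Further: 0% = growth of cultures given vehicle only.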 The following applies: S. cerevisiae sgs1 mgt1 strain, stronger effect = higher value. An outline of the steps:
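Compounds are added to genetically altered yeast, and growth is compared with cultures given vehicle alone to give percent inhibition.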

A short description of assay [4]: NCI Yeast Anticancer Drug Screen. Data for the cln2 rad14 strain (AID 165).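 Further: 0% = growth equal to vehicle treated cultures.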 The settings on record: S. cerevisiae cln2 rad14 strain, stronger effect = higher value. An outline of the steps: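 Readout is yeast growth inhibition versus vehicle-treated controls, using a strain with cln2 and rad14 alterations exposed to compound.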
A short description of assay [5]: NCI Yeast Anticancer Drug Screen. Data for the bub3 strain (AID 167). The following applies: S. cerevisiae bub3 mutant strain, stronger effect = higher value. An outline of the steps: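 Whole-cell yeast assay. The mutant strain was incubated with compounds, and growth inhibition was determined by comparison with vehicle-treated cells.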
Assay [6] is described as follows: NCI Yeast Anticancer Drug Screen. Data for the mlh1 rad18 strain (AID 175). The settings on record: S. cerevisiae mlh1 rad18 strain growth inhibition, stronger effect = higher value. An outline of the steps:
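Genetically defined yeast (DNA repair-deficient) exposed to compounds; growth inhibition determined relative to vehicle.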

[7] abbreviates: at 5.0 µM (retest, dose inferred, filed as 0.5).
Setting [8] is: at 50.0 µM (retest, dose inferred, filed as 5.0).

For `CCc1cccc(C(C)(C)C)c1NC(=S)N/C=C(\C#N)C(=O)c1ccc2ccccc2c1`, the growth inhibition in assay [1] (setting [7]) was -5%; in assay [1] (setting [8]), 34%; in assay [1] (at 50.0 µM), 67.4%; in assay [2] (setting [7]), -26%; in assay [2] (setting [8]) it was 25%; in assay [2] (at 50.0 µM), 35.5%. Moreover, the growth inhibition in assay [3] (setting [7]) is -8%; in assay [3] (setting [8]) it was 22%; in assay [3] (at 50.0 µM), 70.7% (active); in assay [4] (setting [7]), -18%; in assay [4] (setting [8]), 8%; in assay [4] (at 50.0 µM), 29.3%. The growth inhibition was -17% in assay [5] (setting [7]); 18% in assay [5] (setting [8]); 63.9% in assay [5] (at 50.0 µM); -6% in assay [6] (setting [7]); 38% in assay [6] (setting [8]); 65.2% in assay [6] (at 50.0 µM).

With `COc1ncnc2nc(SC)[nH]c12`, the growth inhibition in assay [1] (setting [7]) is -1%; in assay [1] (setting [8]), -2%; in assay [1] (at 50.0 µM), 99.7% (active); in assay [2] (setting [7]), 1%; in assay [2] (setting [8]), -2%; in assay [2] (at 50.0 µM), 99.8% (active). The growth inhibition in assay [3] (setting [7]) is -1%; in assay [3] (setting [8]), -4%; in assay [3] (at 50.0 µM) it was 99.6% (active); in assay [4] (setting [7]) it was 0%; in assay [4] (setting [8]), -2%; in assay [4] (at 50.0 µM), 99.7% (active). The growth inhibition in assay [5] (setting [7]) was -1%; in assay [5] (setting [8]), -4%; in assay [5] (at 50.0 µM) it was 99.7% (active); in assay [6] (setting [7]), 0%; in assay [6] (setting [8]), -4%; in assay [6] (at 50.0 µM), 99.5% (active).

On to `CCOC(=O)c1csc(=S)[nH]1`, for which the growth inhibition in assay [1] (setting [7]) is 2%; in assay [1] (setting [8]), 83% (active); in assay [1] (at 50.0 µM), 76.8% (active); in assay [2] (setting [7]), 2%; in assay [2] (setting [8]) it was 32%; in assay [2] (at 50.0 µM), 80.2% (active). Besides, the growth inhibition in assay [3] (setting [7]) was -16%; in assay [3] (setting [8]), 95% (active); in assay [3] (at 50.0 µM) it was 74.5% (active); in assay [4] (setting [7]) it was 5%; in assay [4] (setting [8]) it was 46%; in assay [4] (at 50.0 µM), -12.1%. Moreover, the growth inhibition in assay [5] (setting [7]) is -6%; in assay [5] (setting [8]), 86% (active); in assay [5] (at 50.0 µM), 47%; in assay [6] (setting [7]) it was 15%; in assay [6] (setting [8]), 96% (active); in assay [6] (at 50.0 µM) it was 35.9%.

As to `Cc1c2cnccc2c(C)c2c1c1ccccc1n2Cc1ccccc1`, the growth inhibition was 3% in assay [1] (setting [7]); 98% (active) in assay [1] (setting [8]); 89% (active) in assay [1] (at 50.0 µM); -2% in assay [2] (setting [7]); 75% (active) in assay [2] (setting [8]); 25.5% in assay [2] (at 50.0 µM). Also, the growth inhibition in assay [3] (setting [7]) is -2%; in assay [3] (setting [8]) it was 94% (active); in assay [3] (at 50.0 µM), 48.8%; in assay [4] (setting [7]), -1%; in assay [4] (setting [8]), 91% (active); in assay [4] (at 50.0 µM), 28.4%. The growth inhibition in assay [5] (setting [7]) was -3%; in assay [5] (setting [8]) it was 93% (active); in assay [5] (at 50.0 µM), 59.5%; in assay [6] (setting [7]) it was -8%; in assay [6] (setting [8]), 97% (active); in assay [6] (at 50.0 µM), 62.7%.

As to `Cc1cc(C)nc(NS(=O)(=O)c2ccc(Nc3c4ccccc4nc4c(C(=O)NC(CO)(CO)CO)cccc34)cc2)n1`, the growth inhibition is -11% in assay [1] (setting [7]); 26% in assay [1] (setting [8]); 81.8% (active) in assay [1] (at 50.0 µM); 4% in assay [2] (setting [7]); -2% in assay [2] (setting [8]); -6.1% in assay [2] (at 50.0 µM). Further, the growth inhibition was 0% in assay [3] (setting [7]); -8% in assay [3] (setting [8]); 4.9% in assay [3] (at 50.0 µM); 39% in assay [4] (setting [7]); -2% in assay [4] (setting [8]); 42.4% in assay [4] (at 50.0 µM). Moreover, the growth inhibition in assay [5] (setting [7]) is 4%; in assay [5] (setting [8]), 12%; in assay [5] (at 50.0 µM) it was 4.45%; in assay [6] (setting [7]), -3%; in assay [6] (setting [8]), 4%; in assay [6] (at 50.0 µM) it was -8.4%.

Regarding `N#CC(Br)(C#N)Cc1ccccc1`, the growth inhibition in assay [1] (setting [7]) is 1%; in assay [1] (setting [8]), 100% (active); in assay [1] (at 50.0 µM), 98.8% (active); in assay [2] (setting [7]), 8%; in assay [2] (setting [8]) it was 100% (active); in assay [2] (at 50.0 µM), 99.6% (active). Besides, the growth inhibition in assay [3] (setting [7]) is -11%; in assay [3] (setting [8]) it was 90% (active); in assay [3] (at 50.0 µM), 99.1% (active); in assay [4] (setting [7]), -10%; in assay [4] (setting [8]), 99% (active); in assay [4] (at 50.0 µM) it was 99.2% (active). In addition, the growth inhibition is 9% in assay [5] (setting [7]); 100% (active) in assay [5] (setting [8]); 99.5% (active) in assay [5] (at 50.0 µM); -10% in assay [6] (setting [7]); 100% (active) in assay [6] (setting [8]); 99.3% (active) in assay [6] (at 50.0 µM).

On to `O=C(O)/C(=C\c1ccc(O)cc1)c1cccc2ccccc12`, for which the growth inhibition was 31% in assay [1] (setting [7]); 18% in assay [1] (setting [8]); 45.3% in assay [1] (at 50.0 µM); -2% in assay [2] (setting [7]); 36% in assay [2] (setting [8]); 37.6% in assay [2] (at 50.0 µM). Also, the growth inhibition was -2% in assay [3] (setting [7]); 12% in assay [3] (setting [8]); 5.5% in assay [3] (at 50.0 µM); 3% in assay [4] (setting [7]); 27% in assay [4] (setting [8]); 76.2% (active) in assay [4] (at 50.0 µM). In addition, the growth inhibition in assay [5] (setting [7]) was -21%; in assay [5] (setting [8]), 22%; in assay [5] (at 50.0 µM), 61.5%; in assay [6] (setting [7]) it was -4%; in assay [6] (setting [8]), 49%; in assay [6] (at 50.0 µM), 48%.

For `COc1cc2cnc(-c3ccccc3)cc2cc1OC`, the growth inhibition in assay [1] (setting [7]) was 14%; in assay [1] (setting [8]) it was 71% (active); in assay [1] (at 50.0 µM), 43.5%; in assay [2] (setting [7]), 11%; in assay [2] (setting [8]), 76% (active); in assay [2] (at 50.0 µM) it was 17.6%. In addition, the growth inhibition in assay [3] (setting [7]) was 5%; in assay [3] (setting [8]), 63%; in assay [3] (at 50.0 µM), 13.9%; in assay [4] (setting [7]), -15%; in assay [4] (setting [8]) it was 99% (active); in assay [4] (at 50.0 µM) it was 26.9%. Also, the growth inhibition was 48% in assay [5] (setting [7]); 99% (active) in assay [5] (setting [8]); 81.3% (active) in assay [5] (at 50.0 µM); 13% in assay [6] (setting [7]); 86% (active) in assay [6] (setting [8]); 19.2% in assay [6] (at 50.0 µM).

On to `C1C[OH+]CC[OH+]CCNCC[OH+]CC[OH+]CCN1.[Cl-].[Pt+4]`, for which the growth inhibition was 34% in assay [1] (setting [7]); 34% in assay [1] (setting [8]); 86.8% (active) in assay [1] (at 50.0 µM); 34% in assay [2] (setting [7]); 34% in assay [2] (setting [8]); 87.4% (active) in assay [2] (at 50.0 µM). Also, the growth inhibition was 29% in assay [3] (setting [7]); 29% in assay [3] (setting [8]); 84.8% (active) in assay [3] (at 50.0 µM); 29% in assay [4] (setting [7]); 29% in assay [4] (setting [8]); 87.1% (active) in assay [4] (at 50.0 µM). Moreover, the growth inhibition is 10% in assay [5] (setting [7]); 10% in assay [5] (setting [8]); 86.2% (active) in assay [5] (at 50.0 µM); 43% in assay [6] (setting [7]); 43% in assay [6] (setting [8]); 84.2% (active) in assay [6] (at 50.0 µM).
